Assay outcomes: PubChem, several laboratories
AHR act: human AHR activation; AHR-responsive luciferase reporter cells, luminescence; P35869; 320,000 tested, 2.5% active; activation, % at 5 µM; AID 2796; in the data active = activation above about 47%
FXN GAA850 act: frataxin GAA850 promoter activation; activation, % at 6 µM; 360,000 tested, 0.56% active; HEK293 lucGAA850 FXN promoter luciferase reporter, 24 h; percent of 10 µM SAHA response;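 active = activation above the average of all compounds screened plus 3 SD, cutoff fixed separately per campaign, cut at about 7.5% in these data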
HSF1 inhib: HSF1 inhibition. AID 2098. 300,000 tested, 0.77% active. activity change, negative = inhibition, % at 7.5 µM (by protocol). NIH3T3-HGL HSE-luciferase, MG132-induced, luminescence 8 h; hits give low values;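 active = more than half of replicate wells show activity change below -50%, luminescence cut by over half; inconclusive = some wells, but at most half, below -50%; inactive = no replicate well below -50%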;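 also: luciferase reports HSF-1 transcriptional activity via heat shock element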
HSF1 activator: increases HSF-1 driven luciferase reporter signal. activation, % at 9 µM. 300,000 tested, 1.7% active. NIH3T3-HGL HSF-1 luciferase reporter, MG132, 8 h; 100% = twice DMSO control signal;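 active = mean replicate activation of at least 50% with a set share of replicates each reaching 50%; inconclusive = only one of those two conditions met; inactive = mean below 50% and too few replicates reaching it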
AHR act confirm: confirmation of human aryl hydrocarbon receptor activators | shares compounds with AHR act | human cells, AHR-responsive luciferase reporter, luminescence | activation, % at 9 µM | 2,300 tested, 87% active | AID 2845; in the data active = activation above about 49%;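 also: HepG2 hepatoma cells carrying a DRE-driven firefly luciferase reporter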
PXR act counter: counter-screen for AHR activators: human PXR activators | shares compounds with AHR act | cell-based PXR reporter, luciferase luminescence | activation, % at 11.6 µM | 2,300 tested, 88% active | AID 434939; in the data active = activation above about 11%;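 also: human hepatoma DPX-2 cells expressing full-length human PXR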
GAA30 FXN cntr: activates GAA30 frataxin promoter, counter-screen for GAA850 activators; shares compounds with FXN GAA850 act; HEK293 lucGAA30 FXN promoter luciferase, 24 h; DMSO = 0%, 5 µM ipriflavone = 100%; activation, % at 6 µM; 1,900 tested, 66% active; AID 588350;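 active = mean activation above the mean of solvent-only control wells plus 3 SD, cut at about 22% in these data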;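 also: counterscreen of GAA850 promoter hits where activity marks nonselective or luminescence artifacts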
GAA850 confirm: confirmation of GAA850 frataxin (FXN) promoter activators; shares compounds with FXN GAA850 act; HEK293 lucGAA850 FXN promoter luciferase reporter, 24 h; 100% = activation by SAHA; activation, % at 6 µM; 1,900 tested, 86% active;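 active = mean activation above a set limit taken from the primary screen, cut at about 8% in these data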
Each line names hits and unclear results; the compound was inactive in the other large screens (follow-up assays come after a bar, where shown); ! = repeats disagree. An excerpt weighted towards active compounds, which were near 4.6% of everything screened.

O=C1CN=C(c2ccc(Cl)cc2)c2oc3ccccc3c2N1	AHR act 104 | AHR act confirm 119 | PXR act counter 31
CCc1nc2ccccc2c(=O)n1-c1ccccc1OC	none (no result: AHR act)
c1cc(CNCCc2ccc3c(c2)OCO3)ccn1	none
COc1ccc2oc3c(c2c1)NC(=O)CN=C3c1ccccc1	none
O=C1NC2C(O)C(O)C(O)C(O)C2c2cc3c(c(O)c21)OCO3 (stereo not given)	HSF1 inhib 89, HSF1 activator 89 (no result: AHR act)
Cc1ccc(N2C(=O)NC(=O)/C(=C/C=C/c3ccco3)C2=O)cc1	HSF1 activator inconclusive
COc1ccc(CCNC2CCCCC2)cc1	none
O=C(CN1CC=C(c2ccccc2)CC1)NC(=O)NC1CCCCC1	none (no result: HSF1 inhib, HSF1 activator)
CCCCn1c(O)c(C(C)=NCCCN(CC)CC)c(=O)[nH]c1=O	none
Cn1cccc1/C=C1\C(=O)NC(=O)N(Cc2ccccc2)C1=O	FXN GAA850 act 8.0 | GAA30 FXN cntr inactive | GAA850 confirm 24
CC(C)(C)NC(=O)NC(=O)CN1CC=C(c2ccccc2)CC1	HSF1 activator 61
CCC(=O)c1cn(Cc2ccccc2C#N)c2ccccc12	none
COC(=O)NC(=C(Cl)Cl)P(=O)(c1ccccc1)c1ccccc1	none
Cc1cccc(N2C(=O)/C(=C/c3ccc(N4CCN(C)CC4)o3)C(=O)NC2=S)c1C	none
CCCC[N+]12CCC(CC1)C(C(=O)c1cccs1)C2 (stereo not given)	none
O=C(O)Cn1cc(C(=O)c2ccccc2F)c2ccccc21	none
Cc1ccccc1-n1c(O)c(C=Nc2ccc(N(C)C)cc2)c(=O)[nH]c1=O	AHR act 61, HSF1 activator 64
COc1ccc(OC(=O)N(C)C[C@H]2OCc3cnnn3CCCC(=O)N([C@H](C)CO)C[C@@H]2C)cc1	none (no result: AHR act, HSF1 inhib, HSF1 activator)
C[C@@H]1CC[C@@]2(NC1)O[C@H]1C[C@H]3[C@@H]4CC=C5C[C@@H](O)CC[C@]5(C)[C@H]4CC[C@]3(C)[C@H]1[C@@H]2C	none
Cc1cc(C)cc(N2C(=O)NC(=O)/C(=C\C=C\c3ccco3)C2=O)c1	FXN GAA850 act 8.9, HSF1 activator inconclusive | GAA30 FXN cntr inactive | GAA850 confirm inactive
CC(C)c1ccc(N2C(=O)NC(=O)/C(=C/C=C/c3ccco3)C2=O)cc1	FXN GAA850 act 8.7 | GAA30 FXN cntr inactive | GAA850 confirm 20
C=CCc1cc(OC)c2c(c1)OCO2	none (no result: HSF1 inhib, HSF1 activator)
CCn1c(=O)n(CC)c2cc([N+](=O)[O-])c(N3CCNCC3)cc21	none
CN1C(=O)c2ccccc2NC(=O)[C@]12O[C@@H]2c1ccccc1	FXN GAA850 act 13 | GAA30 FXN cntr inactive | GAA850 confirm inactive
COc1ccc(OC(=O)N(C)C[C@@H]2OCc3ccccc3-c3c(n(C)c4ccccc34)C(=O)N([C@H](C)CO)C[C@@H]2C)cc1	FXN GAA850 act 12 (no result: AHR act, HSF1 inhib, HSF1 activator) | GAA30 FXN cntr inactive | GAA850 confirm 9.1
O=C(COc1ccccc1)c1cn(Cc2ccccc2)c2ccccc12	AHR act 84 | AHR act confirm 66 | PXR act counter 103
COc1ccc(-c2ccc(OC)c(OC)c2OC)cc1	none (no result: AHR act, HSF1 inhib, HSF1 activator)
CC(C)=CCOc1c2occc2cc2ccc(=O)oc12	AHR act 114 | AHR act confirm 86 | PXR act counter 78
CN(C)[C@@H]1C(=O)C(C(N)=O)=C(O)[C@@]2(O)C(=O)C3=C(O)c4c(O)cccc4[C@@](C)(O)C3[C@H](O)C12 (stereo not given in full)	FXN GAA850 act 15! | GAA30 FXN cntr 28 | GAA850 confirm 9.1
N#CC1=C(N)Oc2c(c(=O)oc3ccccc23)C1c1ccc([N+](=O)[O-])o1 (stereo not given)	HSF1 inhib inconclusive
COc1ccc2c(c1)/C(=C/c1cnc[nH]1)C(=O)N2	AHR act 248, FXN GAA850 act 43 | AHR act confirm 49 | PXR act counter 15 | GAA30 FXN cntr 116 | GAA850 confirm 76
CC(C)c1onc(C(=O)N2CCC3(CC2)OCCO3)c1[N+](=O)[O-]	none
CCC(=NC(C)c1ccccc1)c1c(O)[nH]c(=O)[nH]c1=O (stereo not given)	FXN GAA850 act 8.5 | GAA30 FXN cntr inactive | GAA850 confirm 10
CN(C)[C@@H]1C(=O)C(C(N)=O)=C(O)[C@@]2(O)C(=O)C3=C(O)c4c(O)ccc(Cl)c4[C@@](C)(O)C3C[C@@H]12 (stereo not given in full)	FXN GAA850 act 14 (no result: AHR act, HSF1 inhib, HSF1 activator) | GAA30 FXN cntr inactive | GAA850 confirm inactive
COc1cc2c3cc1Oc1c(OC)c(OC)cc4c1[C@H](Cc1ccc(cc1)Oc1cc(ccc1O)C[C@H]3N(C)CC2)N(C)CC4	none (no result: HSF1 inhib, HSF1 activator)
NC(=O)Nc1ccc(C(=O)OCC(=O)Nc2ccc(Cl)cc2C(=O)c2ccccc2)cc1	AHR act 93 | AHR act confirm inactive | PXR act counter 14
CC1CCCC(C)N1/N=C/c1c[nH]c2ccc(Br)cc12 (stereo not given)	AHR act 89 | AHR act confirm 83 | PXR act counter 60
Cc1cccc(N2CCc3c2nc2ccccc2c3N)c1	AHR act 83 | AHR act confirm 86 | PXR act counter 55
CCNC(=O)C1OC(n2cnc3c(N)ncnc32)C(O)C1O (stereo not given)	FXN GAA850 act 10 | GAA30 FXN cntr inactive | GAA850 confirm 26
COc1ccccc1-n1c(CNCC2CCCO2)nc2ccccc2c1=O (stereo not given)	AHR act 81 | AHR act confirm 48 | PXR act counter 37
COc1ccc(/C=N/N=C(/N)N[N+](=O)[O-])c(OC)c1	FXN GAA850 act 9.7 | GAA30 FXN cntr 75 | GAA850 confirm 26
Cc1ccc(-c2ccc(=O)n(CCC(=O)N3CCC4(CC3)OCCO4)n2)cc1	none
Cc1ccnc(-n2c(C)nc3ccccc3c2=O)c1	none
CSc1nc(NC(C)C)nc(NC(C)C)n1	none (no result: AHR act, HSF1 inhib, HSF1 activator)
CCN1C(=O)C(=Cc2ccc(C)s2)C(=O)N(CC)C1=S	FXN GAA850 act 9.0 | GAA30 FXN cntr 79 | GAA850 confirm 45
O=[N+]([O-])c1ccc(NCc2ccc(Cl)cc2)c2ccncc12	AHR act 65
O=C1NC2C(=CC(O)C(O)C2O)c2cc3c(c(O)c21)OCO3 (stereo not given)	none (no result: AHR act, HSF1 inhib, HSF1 activator)
CCn1cc(C(=O)c2cccs2)c2ccccc21	AHR act 49
CN1CCC(c2c[nH]c3ccc(O)cc23)CC1	none (no result: AHR act, HSF1 inhib, HSF1 activator)
CCOC(=O)N(c1ccccc1)P1(=S)OCC(C)O1 (stereo not given)	none
